PglD DTNB: C. jejuni PglD acetyltransferase inhibitors, primary screen, biochemical, DTNB colorimetric, single point; UDP-N-acetylbacillosamine N-acetyltransferase PglD (Campylobacter jejuni); purified PglD enzyme, DTNB colorimetric CoA detection; inhibition, % at 12.5 µM; 360,000 tested, 0.098% active; AID 602405, 2012; in the data active = inhibition above about 16%, passing the limit was not always enough
CFTR F508del cor: F508del CFTR correction, initial screen, CFBE line, single point | CFBE cells, YFP halide quenching; stimulated with forskolin plus potentiator P3; % fluorescence drop versus neutral controls | activity (quench increase), % at 7.58 µM | 350,000 tested, 0.36% active | AID 720511, 2013;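 active = mean added fluorescence quench of at least 8% versus neutral control, with both replicates also reaching 8%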;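 also: cells transiently co-express mutant CFTR-F508del with the halide-sensitive YFP; corrector assay measuring rescue of mutant channel to the surface after 24 h compound exposure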
Statin myotox sup: suppressors of statin myotoxicity in C2C12 myotubes, primary screen, cell-based, single point, plate reader. C2C12 myotubes + simvastatin, ATP luminescence, 48 h; scaled: DMSO 0, geranylgeraniol control 100. rescue of ATP level, % at 7.49 µM. 330,000 tested, 0.78% active;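 active = mean ATP rescue above about 67%, or every replicate alone reaching that limit, limit read from the data, passing the limit was not always enough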;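 also: myotubes were challenged with 10 µM simvastatin during compound exposure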
ARNT TACC3 PPI: disruptors of ARNT/TACC3 protein interaction, primary screen, biochemical, AlphaScreen, single concentration | AlphaScreen His-ARNT PAS-B/GST-TACC3 binding, luminescence; TACC3 fragment carries E629A point mutation | inhibition, % at 9.99 µM | 390,000 tested, 0.66% active | AID 623870, 2012;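 active = mean inhibition of replicates at least 50% and at least half of replicates each reaching 50%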
A number is an active result; n = inactive; x = no result shown. Shown are actives, neighbours in structure and some others; about 1.4% of the full set was active somewhere.

SMILES	PglD DTNB	CFTR F508del cor	Statin myotox sup	ARNT TACC3 PPI
CCn1cc(/C=C(\NC(=O)c2ccc(OC)cc2)C(=O)N2CCN(C)CC2)c2ccccc21	n	n	n	48
CCSCCOC(=O)C1=C(C)NC(=O)NC1c1cc(OC)ccc1OC (configuration not stated)	n	x	99	n
NC(=O)c1cc(-c2ccccc2)nc(N2CCCCCC2)n1	n	x	n	n
COc1cc(Br)c(-c2sc(Nc3ccccc3)n[n+]2-c2ccc(F)cc2)cc1OC	n	n	135	n
CCC(=O)N1[C@@H]2CN(C(=O)CC(F)(F)F)c3ccccc3[C@@H]2[C@@H]1CO	n	n	n	n
COc1ccccc1-c1cn(CC[C@H]2CC[C@H](NC(=O)C3CCCC3)[C@@H](CO)O2)nn1	x	n	x	x
CC(C)NC(=O)N(C)C[C@@H]1Oc2ncc(C#Cc3ccccc3F)cc2C(=O)N([C@@H](C)CO)C[C@@H]1C	n	n	n	n
C#CCOCCOCCOCCNc1nc(N2CCN(C(=O)CCCCCCCCCCNC(=O)Cn3cc(CCCCCN)nn3)CC2)nc(N2CCN(C(=O)CCCCCCCCCCNC(=O)[C@@H]([C@H](C)O)n3cc(C)nn3)CC2)n1	n	x	n	n
CCC(NS(=O)(=O)c1ccc(C)cc1)C(=O)Nc1ccc(NC(C)=O)cc1 (configuration not stated)	n	x	138	n
Cc1cccc(NC(=S)NNC(=O)Cc2ccccc2)c1	n	x	x	n
C[C@@H]1CCCCO[C@H](CN(C)C(=O)Nc2cccc3ccccc23)[C@H](C)CN([C@@H](C)CO)C(=O)c2cc(N(C)C)ccc2O1	n	n	71	n
Cc1cc(N2CCCC2)c(F)cc1/C=C\[N+](=O)[O-]	x	28	x	n
COc1ccccc1-n1c(C)cc(SC)c(C(C)=O)c1=S	n	x	98	n
O=C(CSc1ccc2nnc(-c3ccccn3)n2n1)Nc1nccs1	n	n	n	60
Cc1nnc2sc(SCC(=O)Nc3nccs3)nn2c1=O	n	x	x	76
C[C@H](CO)N1C[C@H](C)[C@H](CN(C)S(=O)(=O)c2ccccc2)Oc2ccc(NC(=O)CCCCCC(=O)Nc3ccccc3N)cc2C1=O	x	n	x	x
CCc1ccc(-c2nn(-c3ccccc3)cc2C2SCC(=O)N2Cc2ccco2)cc1 (configuration not stated)	x	x	x	n
C[C@@H]1CN([C@@H](C)CO)C(=O)Cc2cc(NC(=O)Nc3cccc4ccccc34)ccc2O[C@@H]1CN(C)Cc1ccc(C(F)(F)F)cc1	n	n	98	x
COc1cc(OC)cc(-c2nc3ccccc3c(=O)n2OC(=O)c2ccc(C)c(C)c2)c1	x	9.1	x	n
Cc1ccc(SCCNC(=S)Nc2cc(C)cc(C)c2)cc1	n	x	117	n
Cc1cc(C)nc(/N=C2\NC(=O)CC(C(=O)O)N2c2ccc(Cl)cc2)n1 (configuration not stated)	n	n	70	n
CC1=NN(C(N)=S)C(=O)C1N=Nc1c(C)n(C)n(-c2ccccc2)c1=O (configuration not stated)	n	n	n	46.6
CN(C)CCCNC(=O)C[C@@H]1C=C[C@H](NS(=O)(=O)c2ccc(F)cc2)[C@@H](CO)O1	n	n	n	n
COc1ccc(C2=Nn3c(nnc3-c3ccccc3OC)SC2)cc1OC1CCOC1 (configuration not stated)	n	9.7	n	47
Cc1ccc(NC(=O)CSc2n[nH]c(-c3ccncc3)n2)c(C)c1	n	n	n	n
SMILES	PglD DTNB	CFTR F508del cor	Statin myotox sup	ARNT TACC3 PPI
O=C(O)C(Cc1ccccc1)N1C(=O)/C(=C/c2cccs2)SC1=S (configuration not stated)	x	n	x	n
COc1ccc(CN(C)C[C@@H]2OCc3cn(nn3)CCCC(=O)N([C@H](C)CO)C[C@@H]2C)cc1	n	n	n	n
COc1ccccc1N1CCN(C(=O)c2cc(-c3ccccc3)on2)CC1	n	n	n	n
CCSc1sccc1C1C(C#N)=C(N)N(c2cccnc2)C2=C1C(=O)CC(C)(C)C2 (configuration not stated)	n	x	77	n
CS(=O)(=O)N1CC2(C1)[C@@H](c1ccccc1)[C@@H](CO)N2Cc1ccc(F)cc1	x	n	x	x
COc1ccc(S(=O)(=O)Nc2ccc3c(c2)C(=O)N([C@@H](C)CO)C[C@H](C)[C@@H](CN(C)Cc2ccc(Cl)c(Cl)c2)OCCCC[C@H](C)O3)cc1	n	n	n	n
COc1ccc(C2C(C(=O)c3ccccc3)N3c4ccccc4C=CC3C2[N+](=O)[O-])cc1 (configuration not stated)	x	22.7	x	n
CC1=NN(C(N)=S)C(=O)C1N=Nc1c(C)cc(C)cc1C (configuration not stated)	n	x	n	n
NC(=O)C(CC(=O)O)NC(=O)[C@@H]1CCCNc2c(I)cc([N+](=O)[O-])cc2C(=O)N[C@@H](CO)C(=O)N[C@@H](Cc2ccc(O)cc2)C(=O)N1 (some centres not stated)	n	x	159	n
C[C@H](CO)N1C[C@H](C)[C@@H](CN(C)S(=O)(=O)c2cccs2)Oc2ccc(NS(=O)(=O)c3cccs3)cc2CC1=O	x	n	n	x
O=C(CSc1n[nH]c(-c2cccnc2)n1)Nc1ccccc1	n	x	x	n

From PubChem BioAssay
